Results on 20 molecules are retold here after PubChem BioAssay (NCATS).

Records with an inconclusive call do not appear. Entries that show only a call come without a potency. The source made the active and inactive calls. Calls come from the whole dose curve; as a rule, active = well fitted inhibition curve with a large enough effect; inconclusive = small, poorly fitted or top-dose-only effect; inactive = no such curve, though single readings can be large or run the other way.
Potency is the fitted concentration of half-maximal effect.

This experiment relates to Zika virus NS2B-NS3 protease (linked construct). In words: Primary screen NINDS Rhodamine qHTS for Zika virus inhibitors (AID 1347160). Note: nearly all actives have a fitted effect of over 55% in size. The settings on record: purified NS2B-NS3 protease, Rhodamine110 substrate fluorescence; series mostly up to 33.1 µM. In short, it runs like this:
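Single-chain NS2B-NS3 protease, 25 nM, pH 8.0; compounds preincubated 15 min. Activity: Rhodamine110 release from 1.5 microM substrate over 15 min, room temperature, data fitted to 4-parameter Hill.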
A general note: In qHTS, concentration-response curves come from the screen itself.
Turning to `COC(=O)[C@]1(Cc2ccc(O)c(CC=C(C)C)c2)OC(=O)C(O)=C1c1ccc(O)cc1`, the Potency entry was “inactive”.

In the case of `C/C(=C\CCC1(C)C2CC3C(C2)C31C)C(=O)O` (stereo not given), the Potency result is “inactive”.

`CC/C=C/C=C/C1(C)OC(CC(CO)OC)=CC1=O` (stereo not given): the Potency entry was “inactive”.

With `CC1OC(OC2CCC3(C)C(CCC4(C)C3C=CC35OCC6(CCC(C)(C)CC63)CCC45C)C2(C)CO)C(OC2OC(CO)C(O)C(O)C2O)C(O)C1OC1OC(CO)C(O)C(O)C1O` (stereo not given), the Potency result was “inactive”.

For `CC[C@@H](Nc1c(Nc2cccc(C(=O)N(C)C)c2O)c(=O)c1=O)c1ccc(C)o1`, the Potency result was “inactive”.

For `CC(CC(C)O[C@@H]1O[C@H](CO)[C@@H](O)[C@H](O)[C@H]1O)OC(=O)/C=C/c1ccc(O)cc1` (stereo not given in full), the Potency is 12.6 µM (active).

As to `Cc1c(-c2ccc3c(c2)OCO3)oc2ccc(C(O)C(C)O)cc12` (stereo not given), the Potency result is “inactive”.

Take `CC1=C2C(=O)C=C(CO)C2[C@H]2OC(=O)[C@H](C)[C@@H]2[C@@H](OC(=O)Cc2ccc(O)cc2)C1` (stereo not given in full): the Potency result is “inactive”.

For `CC1CCC2(C(=O)OC3OC(CO)C(O)C(O)C3O)CCC3(C)C(=CCC4C5(C)CCC(O)C(C)(CO)C5CCC43C)C2C1(C)O` (stereo not given), the Potency result is “inactive”.

Consider `CC1CC2(O)OC(=O)C3=C2C(CCC3)[C@@]12C[C@@H](c1ccoc1)OC2=O` (stereo not given in full), for which the Potency entry was “inactive”.

`O=C(N[C@@H]1CC[C@@H](c2cccc(F)c2F)CN(CC(F)(F)F)C1=O)N1CCC(n2c(=O)[nH]c3ncccc32)CC1`: the Potency result was “inactive”.

Take `CC(C)(O)C1CC=C(C(=O)OC[C@H]2O[C@@H](Oc3cc(C(=O)O)cc(O)c3O)[C@H](O)[C@@H](O)[C@@H]2O)CC1` (stereo not given in full): the Potency result was “inactive”.

As for `O=C(Cn1c2ccccc2c2nc3n(c(=O)c21)CCS3)N1CCCC1`, the Potency result is “inactive”.

For the molecule `CC1(C)CC[C@]2(C(=O)O[C@@H]3O[C@H](CO)[C@@H](O)[C@H](O)[C@H]3O)CC[C@]3(C)C(=CCC4[C@@]5(C)C[C@@H](O)[C@H](O)[C@@](C)(CO)C5[C@H](O)C[C@]43C)C2[C@@H]1O` (stereo not given in full), the Potency entry was “inactive”.

`COC(=O)C1=CO[C@@H](O[C@@H]2O[C@H](CO)[C@@H](O)[C@H](O)[C@H]2O)[C@@H]2[C@@H](C)[C@@H](O)C(O)[C@H]12` (stereo not given in full): the Potency entry was “inactive”.

Turning to `COc1ccc(OC)c(C2C(C#N)=C(N)Oc3n[nH]c(-c4ccc5ccccc5c4)c32)c1` (stereo not given), the Potency result was “inactive”.

For the molecule `CC(=O)OC1CC2C(C)(C)C(=O)C=CC2(C)C2CC(=O)C3=C(CCC3C3=CC(O)OC3=O)C12C` (stereo not given), the Potency entry is “inactive”.

Consider `C=C1C2(C)CC3C4(C)C=CC(=O)OC(C)(C)C4CCC3(C)C1(C(=O)OC)C(=O)C(C)(O)C2=O` (stereo not given), for which the Potency entry was “inactive”.

Consider `COc1ccc(-c2ccn(CC[C@](C)(C(=O)NO)S(C)(=O)=O)c(=O)c2)c(F)c1`, for which the Potency entry is “inactive”.

Regarding `O=C(/C=C/N1C[C@@H]2C[C@@H]1CN2c1ccccn1)c1ccccc1O`, the Potency result was “inactive”.
